Screening data deposited in PubChem by National Center for Advancing Translational Sciences (NCATS).
Hits are enriched below; roughly 11% of the tested compounds scored in any of these assays.
FBPA coupling cs: inhibits coupling enzyme system, counter-screen for aldolase hits | coupling enzyme system counterscreen, AmpLite Red fluorescence | activity change, negative = inhibition, % at 58.2 µM, hits read low | 290,000 tested, 0.67% active | AID 2472; in the data active = activity change below about -30%
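Counterscreen of the coupled detection system alone, without aldolase: glyceraldehyde-3-phosphate coupling enzymes plus AmpLite Red readout. Compounds at 57.5 uM final, 10 min RT preincubation, 20 min RT reaction, fluorescence 525/598 nm.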
G9a inh: blocks human histone lysine methyltransferase G9a. 350,000 tested, 8.8% active. Potency, µM (titrated, usually from 102 µM), without a hit: at the top dose activity, negative = inhibition, most hits filed as inhibitors. Q96KQ7. G9a H3K9 monomethylation, AlphaScreen, 2 h; also: potency is read from the fitted curve at half-maximal effect; nearly all actives have a fitted effect of over 75% in size
Target sequence (Q96KQ7 913-1193 limits assumed): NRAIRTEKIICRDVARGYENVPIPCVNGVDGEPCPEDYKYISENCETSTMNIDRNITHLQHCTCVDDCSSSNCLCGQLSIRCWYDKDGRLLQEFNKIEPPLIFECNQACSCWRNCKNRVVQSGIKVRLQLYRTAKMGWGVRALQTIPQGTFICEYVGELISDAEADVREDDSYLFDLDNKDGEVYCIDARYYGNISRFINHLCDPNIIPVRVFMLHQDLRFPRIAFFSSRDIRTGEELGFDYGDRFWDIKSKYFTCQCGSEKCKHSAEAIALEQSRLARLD
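AlphaScreen detection with an anti-monomethyl H3K9 antibody quantified product after a 2 h room-temperature reaction containing 500 nM biotinylated H3K9 peptide, 20 µM SAM and 20 nM enzyme, which had been preincubated 15 min with compound.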
Sfp inh: blocks B. subtilis Sfp PPTase activity; Biochemical Sfp PPTase activity, qHTS; Potency, µM, inactives show largest response in the series, negative = inhibition, most hits filed as inhibitors; AID 1490; 310,000 tested, 3.5% active; Q9F4F7;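 also: the enzyme is Sfp with the accession as filed and its product quenches rhodamine fluorescence; potency is read from the fitted curve at half-maximal effect; 0% = enzyme reaction without inhibitor and -100% = no enzyme wells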
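Step 1, compound plus 15 nM Sfp-PPTase, 15 min, room temperature. Step 2, add rhodamine-CoA (5 uM) and BHQ-2-YbbR (12.5 uM). Step 3, read 525/598 nm fluorescence at 0 and 30 min.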
Tau fluor cs: counter-screen for tau fibril formation inhibitors; tau K18 P301L Alexa594 fluorescence, heparin fibrillization; Potency, µM (titrated, usually from 57.7 µM), inactives show at the top dose activity change, negative = decrease; 280,000 tested, 0.93% active; AID 1463; also: potency is read from the fitted curve at half-maximal effect; nearly all actives have a fitted effect of over 55% in size
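Human K18 P301L tau (15 uM unlabeled plus 0.24 uM Alexa 594-labeled, final) in 100 mM sodium acetate pH 7 was mixed with compound and 20 uM heparin and incubated 6 hr at 37 C.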
Tau FP inhib: blocks human tau fibril formation measured by polarization; P10636; K18 P301L tau heparin fibrillization, Alexa594 FP, 6 h; Potency, µM (highest dose often 57.7 µM), without a hit: at the highest dose activity, negative = inhibition, actives largely listed as inhibitors; 280,000 tested, 0.39% active; AID 1468; also: potency is read from the fitted curve at half-maximal effect; nearly all actives have a fitted effect of over 55% in size
Target sequence (P10636 561-689 P618L limits assumed): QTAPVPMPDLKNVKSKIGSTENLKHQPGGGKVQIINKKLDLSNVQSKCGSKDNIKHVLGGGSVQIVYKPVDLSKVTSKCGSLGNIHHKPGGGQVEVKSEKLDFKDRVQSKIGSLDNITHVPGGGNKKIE
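Steps: dispense K18 P301L tau (15 uM plus 0.24 uM Alexa 594 tracer, final) in pH 7 sodium acetate; add compound; add heparin (20 uM final); incubate 6 hr, 37 C; add ThT (30 uM final); after 1 hr ambient, read FP.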
Tau ThT inhib: blocks human tau fibril formation measured by thioflavin T; P10636; 270,000 tested, 2.1% active; AID 1460; Potency, µM (top dose mostly 57.4 µM), for the others: at the top dose activity, negative = inhibition, hits mostly inhibitors; recombinant tau K18 P301L (four-repeat tau fragment), heparin-induced fibrillization, ThT fluorescence; also: potency is read from the fitted curve at half-maximal effect; nearly all actives have a fitted effect of over 55% in size
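K18 P301L tau (15 uM + 0.24 uM Alexa 594-tagged), heparin 20 uM, NaOAc pH 7, 6 h 37 C; ThT 30 uM, 1 h RT, ex 450/em 510 nm.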
Active calls of the source: *; ? = inconclusive; . = no result given; [ ] = dose if it differs, or a comment. Unless noted, calls follow the shape of the dose curve; as a rule, active = well fitted curve in the direction sought with a large enough effect; inconclusive = small, poorly fitted or top-dose-only effect, or another doubt; inactive = no such curve, though single readings can be large; an effect the other way counts as inactive or inconclusive. Unless noted, % is scaled to controls: 0 for no effect and ±100 for the full control effect.

SMILES	FBPA coupling cs	G9a inh	Sfp inh	Tau fluor cs	Tau FP inhib	Tau ThT inhib
Cc1[nH]c2ccccc2c1CC#N	-0.6	-7.1%[59 µM]	4.5%	0.1%	-3.3%	2.7%
CCOc1ncccc1C(=O)Nc1cc(S(=O)(=O)N2CCCCCC2)ccc1OC	.	-8.6%	.	.	.	.
Cc1ccccc1CN1C(=O)c2ccccc2Sc2ccc(C(=O)NC(C)c3ccccc3)cc21 (centres undefined)	.	3.4%[59 µM]	.	-2.8%	-9.2%	-2.3%
C/C=C/C=C\C(=O)Nc1cccc(C2=NOC3(C2)C[C@H](C(N)=O)N(C(=O)CC#N)C3)c1 (some centres undefined)	-1.8	-23.8%[12.7 µM]	12.6µM*	3.2%	-9.4%	-10.5%
COc1ccc(-c2cc3nc(CCl)[nH]c(=O)c3s2)cc1	2.4	50.1µM*	-2.1%	.	.	.
Cc1cc(NC(=O)COCc2cc(-c3ccc(F)cc3)on2)ccc1Br	.	6.5%[59 µM]	.	?	?	-10.2%
COc1ccc(C(=O)N2CCN(Cc3cc(OC)ccc3OC)CC2)cc1	-0.4	31.6µM*	?	.	.	.
Cn1nnc(NC(=S)NC(=O)c2cc(Cl)ccc2Cl)n1	.	3.55µM*	50.1µM*	.	.	.
CC(=O)N1CC=CC1(C)C(=O)O (centres undefined)	-1.1	50.1µM*	26.4%	-15.3%	-5.6%	-17.8%
COC(=O)C1CCN(C(=O)Cc2c(OC)ccc3cc(Br)ccc23)CC1	-6.9	-32.2%	56.2µM*	-5.1%	-2.6%	4.5%
O=c1cc(O)c2ccc(O)cc2o1	-0.3	18.3%[59 µM]	-8.9%	-3.7%	1.9%	-8.9%
CCN(CC(=O)Nc1c(F)cccc1F)C(=O)CCCNC(=O)c1ccc(Cl)cc1	.	-4.2%[0.501 µM]	.	.	.	.
CCN(c1ccccc1)S(=O)(=O)c1ccc(OC)c(NC(=O)CCc2nc3ccccc3c(=O)[nH]2)c1	.	44.7µM*	.	.	.	.
CC(=O)Nc1ccc(S(=O)(=O)N(Cc2cccnc2)Cc2cc3ccccc3[nH]c2=O)cc1	-0.9	19.5%	2.6%	.	.	.
Nc1nc(-c2ccc(Br)cc2)cs1	1.5	?	-5.9%	?	2.5%	?
CN1C(=O)c2ccccc2C(C(=O)O)C1c1cccc(Cl)c1 (centres undefined)	3.6	-9.9%	28.9%	17.0%	12.4%	9.0%
Cn1nccc1C(=O)Nc1ccc2c(c1)OCCO2	0.7	1.8%	8.2%	-1.7%	5.0%	-12.3%
CCOC(=O)C1=C(C)n2c(s/c(=C3\C(=O)Nc4ccccc43)c2=O)=NC1c1ccc(OC)cc1 (centres undefined)	-0.9	?	2.4%	?	?	15.8µM*
O=C(C1CC(=O)N(c2ccc(Cl)cc2)C1)N1CCCCCC1 (centres undefined)	1.4	?	-2.4%	.	.	.
C[C@@H](CN1C(=O)C(=O)NC[C@@H]1Cc1ccc(O)cc1)NC(=O)Cc1ccccc1	2.4	-11.1%	16.8%	.	.	.
Cc1cc(N2CCN(C)CC2)nc2ccc(NC(=O)Nc3ccccc3)cc12	.	-39.0%[59 µM]	.	17.8µM*[quencher]	?	?
COc1ccccc1NC(=O)Nc1nc(CC(=O)Nc2cccc(F)c2)cs1	.	39.8µM*	.	.	.	.
CCCCC(=O)O[C@]1(C(=O)CO)[C@H](C)C[C@H]2[C@@H]3CCC4=CC(=O)C=C[C@]4(C)[C@@]3(F)[C@@H](O)C[C@@]21C	-0.9	29.3%[59 µM]	-13.9%	-16.7%	3.1%	-6.6%
Cc1cccc(NC(=O)c2ccc(N(Cc3ccccc3)S(C)(=O)=O)cc2)c1	.	?	.	?	-13.0%	3.9%
CCOC(=O)NC(=O)CSc1nc2ccccc2[nH]1	-7.3	56.2µM*	17.4%	4.1%	-1.3%	8.9%
CC(=O)Nc1ccc(NC(=O)Cc2ccc(S(=O)(=O)N3CCCCC3)cc2)cc1	.	39.8µM*	.	.	.	.
Cc1ccoc1C(=O)NCc1occc1C(=O)O	-9.2	44.7µM*	9.6%	3.9%	-0.7%	-0.7%
